Laboratory results reported in PubChem BioAssay AID1159580 (chemical genetic matrix, 2015).
The campaign covered roughly 5,500 compounds. About 2,000 (36%) were called active. Inconclusive results (about 18%) are left out. Cut-off read from the data, not from the text of the source: active = normalized growth mostly below about 0.91 (no sharp cut-off); inconclusive = no clear call, values can overlap the other calls; inactive = mostly above about 0.92. This is one part of the list.

Assay: chemical genetic growth profiling, strain panel (AID 1159580);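 note: tested at 20 µM; growth read once vehicle control cultures reached saturation at 30 °C; 1 = growth at the plate median or of vehicle wells; lower values mean less growth of the strain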
Settings: S. cerevisiae deletion strains, growth OD

Measured: normalized growth

CC(/C=N\O)=N/Nc1ccccc1
active: locus YKL190W, strain CNB1, stronger effect = lower value 0.887 | locus YLR039C, strain RIC1, stronger effect = lower value 0.324 | locus YLR262C, strain YPT6, stronger effect = lower value 0.253 | locus YML094W, strain GIM5, stronger effect = lower value 0.841 | locus YOL006C, strain TOP1, stronger effect = lower value 0.527
inactive: locus YAL013W, strain DEP1, stronger effect = lower value 0.969 | locus YBR229C, strain ROT2, stronger effect = lower value 0.938 | locus YDL101C, strain DUN1, stronger effect = lower value 1.01 | locus YDL134C, strain PPH21, stronger effect = lower value 0.975 | locus YDR150W, strain NUM1, stronger effect = lower value 0.932 | locus YEL061C, strain CIN8, stronger effect = lower value 0.953 | locus YGR078C, strain PAC10, stronger effect = lower value 0.961 | locus YHR030C, strain SLT2, stronger effect = lower value 0.774 | locus YHR087W, strain rtc3, stronger effect = lower value 0.916 | locus YJR043C, strain POL32, stronger effect = lower value 0.974 | locus YJR075W, strain HOC1, stronger effect = lower value 0.954 | locus YLR058C, strain SHM2 (second series), stronger effect = lower value 0.979 | locus YLR085C, strain ARP6, stronger effect = lower value 0.793 | locus YMR219W, strain ESC1, stronger effect = lower value 0.955 | locus YMR263W, strain SAP30, stronger effect = lower value 0.967 | locus YNL153C, strain GIM3, stronger effect = lower value 0.973 | locus YNL298W, strain CLA4 (second series), stronger effect = lower value 0.923 | locus YNL322C, strain KRE1, stronger effect = lower value 1.01 | locus YNR030W, strain Alg12, stronger effect = lower value 0.951 | locus YPL055C, strain LGE1, stronger effect = lower value 1.05 | locus YPL241C, strain CIN2, stronger effect = lower value 0.907 | locus YPR135W, strain CTF4, stronger effect = lower value 0.889
